A selection: hits, their analogues and other compounds. The true share with any hit is near 19%.
HT1080-NT tox: kills 2HG-producing HT-1080-NT fibrosarcoma cells; hit rate 1.6% among 360,000; Potency, µM (titrated, usually from 46.1 µM), for inactives: top-dose activity, negative = less viability, most hits filed as cytotoxic; HT-1080-NT fibrosarcoma viability, CellTiter-Glo ATP luminescence, 48 h; AID 686970;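 further: NT is the 2HG producing partner of a matched IDH1 knockdown line; 0% = DMSO-treated cells and -100% = media-only wells without cells; nearly all actives have a fitted effect of over 55% in size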
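HT-1080-NT; 750 cells/well; 5% FBS RPMI; 48 h compound, 37 degrees C; CellTiter-Glo luminescence; curve fitting and curve-class assignment.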
TDP1 cell noCPT: qHTS for Inhibitors of human tyrosyl-DNA phosphodiesterase 1 (TDP1): qHTS in cells in absence of CPT; AID 686978, 2013; hit rate 15% among 420,000; Potency, µM (highest dose often 46.2 µM), without a hit: at the highest dose activity change, negative = growth inhibition, most hits filed as inhibitors; DT40 Tdp1-/- hTDP1 cells, no CPT, ATP luminescence, 48 h; further: nearly all actives have a fitted effect of over 55% in size
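Growth kinetics read by CellTiter-Glo luminescence after ≥48 hr at 37 °C. Cells: DT40 Tdp1-/- stably carrying human TDP1, 400 per well, compound exposure in the absence of CPT (DMSO vehicle).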
HT1080 IDH1KD tx: kills HT-1080 cells with IDH1 knockdown; Potency, µM (highest dose often 46.1 µM), without a hit: top-dose activity, negative = toxicity, hits mostly cytotoxic; hit rate 2% among 360,000; HT-1080 IDH1 knockdown viability, ATP luminescence, 48 h;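 further: 0% = DMSO wells and -100% = cell-free medium wells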
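Knockdown cells (IDH1KD HT-1080) received compounds 2 h after plating at 750 cells/well and were kept 48 h at 37 °C in 5% FBS RPMI. A CellTiter-Glo luminescence read gave % activity for curve fitting.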
TDP1 cell CPT: DT40-hTDP1 cell growth loss with CPT | Potency, µM (top dose mostly 46.2 µM), for the others: at the highest dose activity change, negative = growth inhibition, usual class: inhibitors | AID 686979 | hit rate 12% among 420,000 | chicken DT40 Tdp1-/-;hTDP1 cells + 20 nM CPT, ATP luminescence, 48 h; further: nearly all actives have a fitted effect of over 55% in size
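Cell growth measured by CellTiter-Glo luminescence after a minimum 48 h, 37 C compound exposure with 20 nM CPT in Tdp1-knockout DT40 cells stably expressing hTDP1, seeded 400/well; qHTS titration format.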
KB-V1 cytotox: KB-V1 MDR subline cytotoxicity | KB-V1 MDR cells viability, CellTiter-Glo, 72 h | AID 1347076 | Potency, µM (doses to about 46.1 µM), hits mostly cytotoxic | hit rate 3.4% among 400,000; further: nearly all actives have a fitted effect of over 60% in size
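Following 72 h at 37 degrees C with compound, KB-V1 cell viability was read by CellTiter-Glo luminescence, medium being phenol-red-free DMEM plus 10% FBS; concentration-response parameters came from normalized, curve-fitted qHTS data.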
KB-3-1 cytotox: KB-3-1 parental cell cytotoxicity. Potency, µM (series often up to 46.1 µM), most hits filed as cytotoxic. KB-3-1 viability, CellTiter-Glo ATP luminescence, 72 h. hit rate 1.4% among 400,000. AID 1347075; further: nearly all actives have a fitted effect of over 60% in size
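Cytotoxicity measured as CellTiter-Glo luminescence after 72 h at 37 C. Compound titrations were pinned onto drug-naive KB-3-1 parental adenocarcinoma cells grown in DMEM with 10% FBS, and normalized data fitted to concentration-response curves.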
Numbers without * were called inactive; i = inactive; ? = inconclusive; nt = no result shown; [ ] = another dose, or the depositor's remark. The call rests on the fitted dose curve; in most records, active means well fitted curve in the direction sought with a large enough effect; inconclusive means small, poorly fitted or top-dose-only effect, or another doubt; inactive means no such curve, though single readings can be large; an effect the other way counts as inactive or inconclusive. Unless noted, on the % scale 0 is the no-effect control and ±100 the full control effect; potency means the concentration at half of the fitted maximal effect.

SMILES	HT1080-NT tox	TDP1 cell noCPT	HT1080 IDH1KD tx	TDP1 cell CPT	KB-V1 cytotox	KB-3-1 cytotox
CC1=C(/C=C/C(C)=C/C=C/C(C)=C/C(=O)O)C(C)(C)CCC1O (configuration not stated)	nt	20.6µM*	nt	25.9µM*	nt	nt
CC1CCN(S(=O)(=O)c2cccc(C(=O)N(Cc3ccccc3)c3ccccn3)c2)CC1	9.4%	?	-7.2%	?	?	i
CCCCC/C=C\CCC(=O)N[C@H]1[C@H](Oc2c3cc4cc2Oc2ccc(cc2Cl)[C@@H](O[C@@H]2O[C@H](CO)[C@@H](O)[C@H](O)[C@H]2NC(C)=O)[C@@H]2NC(=O)[C@H](NC(=O)[C@@H]4NC(=O)[C@H]4NC(=O)[C@@H](Cc5ccc(c(Cl)c5)O3)NC(=O)[C@H](N)c3ccc(O)c(c3)Oc3cc(O)cc4c3)c3ccc(O)c(c3)-c3c(O[C@H]4O[C@H](CO)[C@@H](O)[C@H](O)[C@@H]4O)cc(O)cc3[C@@H](C(=O)O)NC2=O)O[C@H](CO)[C@@H](O)[C@@H]1O	nt	-11.2%	nt	11.7%[21.1 µM]	nt	nt
N=c1c2c(ncn1CCCO)Oc1cc(O)ccc1C2c1ccccc1 (configuration not stated)	-0.6%	-0.5%	2.7%	-13.3%	i	i
CS(=O)(=O)N(CC(=O)NCCSCc1cccc(Cl)c1)c1ccc(F)cc1	-9.4%	-17.0%	-0.9%	-16.8%	i	i
CCN1C/C(=N\S(=O)(=O)/N=C2\CN(CC)C(=O)N2CC)N(CC)C1=O	-1.0%	14.9%	0.6%	-7.4%	i	i
CN(CCOc1ccc(Cl)cc1)C(=O)c1cc(S(=O)(=O)N2CCOCC2)ccc1N1CCCC1	-23.2%	20.6µM*	-26.3%	16.4µM*	?	i
CS(=O)(=O)N(Cc1nc(-c2ccc(F)cc2)no1)c1ccccc1Cl	-5.9%	?	-0.2%	18.4µM*	?	i
CC(=O)c1ccc(NC(=O)CC(c2cccs2)N2Cc3ccccc3C2=O)cc1 (configuration not stated)	nt	?	nt	-24.0%	i	i
O=C(NCc1cccc(Cl)c1)C1Cc2c(-c3cccc(F)c3)ccnc2O1 (configuration not stated)	?	25.9µM*	?	20.6µM*	?	i
O=[N+]([O-])c1cc(-c2cnc3ccccc3n2)ccc1Cl	-4.9%	-9.1%	-5.4%	7.6%	i	i
O=C(Nc1ccccc1)N1CCN(Cc2ccc(Cl)cc2)CC1	6.9%	?	8.6%	?	i	i
CCC(C)Sc1cccc(-c2nc3ccccn3c2NCc2ccccc2)c1 (configuration not stated)	-20.2%	?	-7.3%	?	?	i
COc1ccc(-c2ccc(C(=O)N3CCc4c(cnc(C)c4CNS(=O)(=O)N(C)C)C3)o2)cc1	nt	?	nt	-3.4%[9.04 µM]	nt	nt
Cc1ccc(C(=O)NCC(c2ccc3c(c2)OCO3)N2CCN(c3ccc(F)cc3)CC2)cc1 (configuration not stated)	nt	1.46µM*	nt	2.91µM*	i	i
CC(=O)/C(=C\Nc1ccc(OCc2ccccc2)cc1)c1ccccc1	6.2%	29.1µM*	18.6%	18.4µM*	?	i
CN1CCN(C(=O)C2CCCN(c3ncnc4c3nc3n4CCCCC3)C2)CC1 (configuration not stated)	5.2%	17.1%	9.3%	-10.2%	?	i
CC1(C)CC(=O)/C(=C(\O)c2ccccc2)C(=NCCc2ccccc2)C1	3.6%	-14.8%	-5.6%	-9.0%	5.8µM*	i
Cc1cc(C(C)(C)C)cc(C)c1CCNC(=O)c1c(C)noc1C	?	25.9µM*	?	29.1µM*	?	?
CS(=O)(=O)N1CCN(c2ccccc2NC(=O)c2cc(Br)ccc2Cl)CC1	-16.0%	?	-12.6%	11.6%	i	?
N#Cc1ccccc1S(=O)(=O)N1CCN(C(=O)C2COc3ccccc3O2)CC1 (configuration not stated)	-3.4%	-4.8%	-5.5%	-9.6%	20.6µM*	i
Cc1ccc(C(=O)N2CCN(Cc3ccccc3)CC2)cc1S(=O)(=O)N1CCOCC1	-1.3%	-10.8%	4.3%	0.1%	i	i
Cc1ccc2c(c1)c1n[nH]c(=S)nc1n2CCc1ccccc1	-0.1%	25.9µM*	3.1%	16.4µM*	i	i
COC(=O)[C@]1(C)CCC[C@@]2(C)C3CC[C@]4(OC(C)=O)C[C@@]3(CCC21)CC4=O (some centres not stated)	-2.4%	?	-0.4%	20.6µM*	i	i
Cc1cc(N/N=C/c2ccccc2[N+](=O)[O-])nc(-n2nc(C)cc2C)n1	?	0.92µM*	-27.8%	1.16µM*	?	?
SMILES	HT1080-NT tox	TDP1 cell noCPT	HT1080 IDH1KD tx	TDP1 cell CPT	KB-V1 cytotox	KB-3-1 cytotox
COc1ccc(C(=O)NCC2Cc3cc(C)cc(-c4nc5ccccc5s4)c3O2)c(OC)c1OC (configuration not stated)	nt	-10.0%	nt	8.9%[9.04 µM]	nt	nt
CC(C)CC1C(=O)N(Cc2cn(CCC3OCCO3)nn2)CCS(=O)(=O)N1Cc1ccc(-c2ccc(F)nc2)cc1 (configuration not stated)	-6.2%	-24.4%	-3.1%	0.3%	i	i
Cc1cc(C)nc(/N=C(/NC(=O)c2ccccc2)Nc2ccccc2)n1	2.1%	-27.7%	2.6%	-12.0%	i	i
Cc1cc(OCCOc2cccc3cccnc23)cc(C)c1Cl	?	18.4µM*	?	14.6µM*	i	i
CCCOc1ccc(Oc2nc(NCC(C)C)nc(N(C)C)n2)nn1	nt	13µM*	nt	?	nt	nt
O=C(CNC(=O)C1CCCCC1)OC(C(=O)c1ccccc1)c1ccccc1 (configuration not stated)	nt	nt	nt	nt	i	i
O=C1[C@@H](c2ccccc2)CC[C@@H]2C=CC[C@H]3CCN1[C@@H]32	11.8%	16.4µM*	-1.1%	?	?	i
CC1CCCCC1NC(=O)C1CCC(CNS(=O)(=O)c2ccccc2)CC1 (configuration not stated)	-14.3%	-29.6%	7.7%	7.3%	i	i

Screening data: PubChem, National Center for Advancing Translational Sciences (NCATS)
